Experimental findings from PubChem BioAssay (NCATS) are described below.

SMILES strings stand for the structures. Records with an inconclusive call do not appear. Calls of active or inactive are those of the source. Calls follow the shape of the dose curve; as a rule, active = well fitted inhibition curve with a large enough effect; inconclusive = small, poorly fitted or top-dose-only effect; inactive = no such curve, though single readings can be large or run the other way.
% is scaled to controls: 0 for no effect and ±100 for the full control effect; potency is read from the fitted curve at half-maximal effect.

This assay deals with Zika virus NS2B-NS3 protease (unlinked complex). Description: Primary screen GU Rhodamine qHTS for Zika virus inhibitors: Unlinked NS2B-NS3 protease assay (AID 1347159). Also: nearly all actives have a fitted effect of over 60% in size. Conditions: Recombinant ZIKV NS2B-NS3 protease, Rhodamine110 substrate fluorescence; series mostly up to 107 µM; activity change, negative = inhibition: at the top concentration. In short, it runs like this: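 Enzyme 25 nM in Tris-HCl pH 8.0 + 0.01% Tween 20; compounds up to 114 microM, 15 min RT dark; + Rhod110 substrate 1.5 microM; read t0 and 15 min; delta fluorescence → % inhibition → 4-parameter Hill fit.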
For orientation: In qHTS, concentration-response curves come from the screen itself.
Turning to `CC(C)CCC1(O)C(=O)C(C)(C)C(O[C@@H]2O[C@H](CO)[C@@H](O)[C@H](O)[C@H]2O)C(C)(C)C1O` (some centres undefined), the Potency was 35.5 µM (active). Regarding `C=C1C(=O)OC2C1CCC(=C)C1CC(OC(C)=O)C(=C)C12` (centres undefined), the Potency was 31.6 µM (active). Consider `COc1c2c(cc3c1-c1c(cc4c(c1OC)OCO4)CC(C)C(C)C3)OCO2` (centres undefined), for which the “activity change, negative = inhibition” value was -15.6% (inactive). For `Cc1ccccc1C#Cc1ccc(CCC(=O)O)cc1`, the Potency was 14.1 µM (active). Regarding `CC(=O)c1ccc(O[C@@H]2O[C@H](CO)[C@@H](O)[C@H](O)[C@H]2O)cc1`, the “activity change, negative = inhibition” value was 4.69% (inactive). As to `CC(C)C(N)C(=O)OCCOCn1cnc2c(=O)[nH]c(N)nc21` (centres undefined), the “activity change, negative = inhibition” value is 16% (inactive). As for `Cc1ccc(NC(=O)Nc2cc(C(F)(F)F)ccc2F)cc1Nc1ccc2c(c1)NC(=O)/C2=C\c1ccc[nH]1`, the Potency is 39.8 µM (active). On to `CC(C)=CCC/C(C)=C/Cc1ccc(O)c(C2OC(=O)c3cc(C(=O)O)cc(O)c32)c1O` (centres undefined), for which the Potency was 2.24 µM (active). Regarding `CC(=O)O[C@@H]1[C@@H](O)[C@H](O[C@H]2CC[C@]34C[C@]35CC[C@]3(C)[C@@H]([C@@]6(C)CC[C@@H](C(C)(C)O)O6)[C@@H](O)C[C@@]3(C)[C@@H]5C[C@H](O[C@@H]3O[C@H](CO)[C@@H](O)[C@H](O)[C@H]3O)[C@H]4C2(C)C)OC[C@H]1O`, the “activity change, negative = inhibition” value was 1.94% (inactive). For the compound `CCc1cc(CN2CC(C(=O)O)C2)sc1-c1noc(-c2ccc(Oc3ccccc3)cc2)n1`, the Potency is 3.98 µM (active). On to `CCCC1(c2ccccc2)NC(=O)N(CC(=O)N(C)Cc2c(F)cccc2Cl)C1=O` (centres undefined), for which the “activity change, negative = inhibition” value is -20% (inactive). The same measure, in the same setting: under `CC(C)CCC(=O)CC1c2ccccc2C(=O)N1c1ccc2ccc(Cl)nc2n1` (centres undefined) stands -15% (inactive); under `COc1cc(/C=C/C(=O)OC[C@H]2O[C@@](CO)(O[C@H]3O[C@H](CO)[C@@H](O)[C@H](O)[C@H]3O)[C@@H](OC(=O)/C=C/c3ccc(O)c(OC)c3)[C@@H]2O)ccc1O`, -20.9% [at 32.5 µM] (inactive); under `OCC(CO[C@@H]1O[C@H](CO)[C@@H](O)[C@H](O)[C@H]1O)c1ccc2c(c1)OCO2` (some centres undefined), -27.8% (inactive).

As to `CC1CCC23COC(=O)C2=CC(O)CC3C1(C)CCC1=CC(O)OC1=O` (centres undefined), the Potency is 8.91 µM (active).

As to `CCCC(=O)NCCc1csc(-c2ccc(Cl)cc2)n1`, the “activity change, negative = inhibition” value is 0% (inactive).

Turning to `C/C=C/C=C/C=C/C(=O)OC1C=C(C=O)C(O)(C(=O)O)C2(C)CCCC(C)(C)C12` (centres undefined), the Potency is 8.91 µM (active).

With `COc1ccc(-c2cnc3ccc(NCc4ccc(S(N)(=O)=O)cc4)nn23)cc1OC`, the “activity change, negative = inhibition” value was 9.63% (inactive). Regarding `Cc1ccc(C)c(OCCn2cc(C(=O)O)c3ccccc32)c1`, the Potency is 39.8 µM (active). Turning to `CC(C)[C@@H](CS(=O)(=O)C(C)C)N1C(=O)[C@@](C)(CC(=O)O)C[C@H](c2cccc(Cl)c2)[C@H]1c1ccc(Cl)cc1`, the Potency is 28.2 µM (active). For the compound `CC(=O)c1c(O)cc(O[C@@H]2O[C@H](CO)[C@@H](O)[C@H](O)[C@H]2O)cc1O`, the Potency was 31.6 µM (active). For the compound `CC(=O)O[C@@H]1[C@@H](CO)O[C@@](CO)(O[C@H]2O[C@H](COC(=O)/C=C/c3ccccc3)[C@@H](O)[C@H](O)[C@H]2O)[C@H]1O`, the “activity change, negative = inhibition” value is -7.1% [at 57.1 µM] (inactive). Regarding `C=C1C(=O)OC2CC(C)=C(C(C)CCCO)C(O)C12` (centres undefined), the Potency was 20 µM (active). Regarding `Cc1cc(C(=O)N2CCCCc3ccccc32)ccc1CNC(=O)N1CCC[C@H]1C(=O)N(C)C`, the “activity change, negative = inhibition” value was 10% (inactive). In the case of `C[C@@H]1CCN(C(=O)N2CCCC2)C[C@@H]1N(C)c1ncnc2[nH]ccc12`, the “activity change, negative = inhibition” value was -0.442% (inactive). Consider `c1ccc(N2CCN(CCc3nn[nH]n3)CC2)cc1`, for which the “activity change, negative = inhibition” value is 61.4% (inactive). As for `Cc1noc(-c2ccc(-c3ccc(CC(=O)O)cc3)cc2)c1NC(=O)O[C@H](C)c1ccccc1`, the Potency is 14.1 µM (active). For `CN(C)c1ccc2c(c1)OC(N)=C(C#N)C2c1cccc(C(F)(F)F)c1` (centres undefined), the “activity change, negative = inhibition” value is 0% (inactive). Take `C/C(=C\C=C\C(C)C1CCC2(C)C3CCC4C(C)(C)C(=O)CCC45CC35CCC12C)C(=O)O` (centres undefined): the Potency is 4.47 µM (active).

For `CC1=C(/C=C/C(C)=C\C=C\C(C)=C/C(=O)O)C(C)(C)CCC1`, the Potency is 20 µM (active).

As to `C=C[C@]1(C)C=C2CCC3C(C)(CCC[C@@]3(C)C(=O)O)C2CC1` (some centres undefined), the Potency is 12.6 µM (active).

`CC(=O)OC1C[C@@]2(C)[C@@H](CC[C@@H](C)[C@]23Cc2c(O)cc4c(c2O3)CNC4=O)C(C)(C)[C@@H]1O` (some centres undefined): the “activity change, negative = inhibition” value was -2.67% [at 57.1 µM] (inactive). Turning to `O=C(O)CC1CCC(c2ccc(-c3ccc4nc(C(=O)NCc5ccc(OC(F)(F)F)cc5)cn4c3)cc2)CC1` (centres undefined), the Potency was 2.51 µM (active). The same measure, in the same setting: under `CC/C=C\CC1C(=O)C=CC1(CCCCCCCC(=O)O)OC(C)=O` (centres undefined) stands 7.08 µM (active).
